Most compounds without a hit are left out; they make up all but 5.9% or so of the library.
HepG2 tox – kills HepG2 cells in TGF-b inhibitor counter-screen; HepG2 CAGA-GFP viability, ATP luminescence, 18 h; Potency, µM (titrated, usually from 46.1 µM), for inactives: at the top dose activity change, negative = cytotoxicity, most hits filed as cytotoxic; 0.76% of 410,000 active
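CellTiter-Glo luminescence gave cytotoxicity after 18 hours at 37 degrees C. The cells were HepG2 CAGA-GFP in 1% FBS DMEM, stimulated with 500 pg/mL TGF-beta after compound addition. %Activity was normalised to no-cell wells (complete cell-killing) and DMSO (no toxicity), and curves were fitted and classified.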
KB-V1 MDR tox – KB-V1 MDR subline cytotoxicity | KB-V1 MDR cells viability, CellTiter-Glo, 72 h | Potency, µM (top dose mostly 46.1 µM), most hits filed as cytotoxic | 3.4% of 400,000 active | AID 1347076; also: % is scaled to controls: 0 for no effect and ±100 for the full control effect; nearly all actives have a fitted effect of over 60% in size
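Cells of the MDR subline KB-V1 are plated, dosed with compound at multiple concentrations, and incubated 72 h at 37 degrees C; CellTiter-Glo is then added and luminescence read after 10 min.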
KB-3-1 cytotox – kills parental KB-3-1 adenocarcinoma cells; Potency, µM (series often up to 46.1 µM), actives largely listed as cytotoxic; AID 1347075; KB-3-1 viability, CellTiter-Glo ATP luminescence, 72 h; 1.4% of 400,000 active; also: % is scaled to controls: 0 for no effect and ±100 for the full control effect; nearly all actives have a fitted effect of over 60% in size
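Viability of parental KB-3-1 cells, measured by CellTiter-Glo luminescence, followed a 72 h incubation at 37 °C with pinned compounds in phenol-red-free DMEM containing 10% FBS.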
ATXN2 expr inh – ATXN2 expression inhibition; HEK-293 ATXN2-luciferase reporter, luminescence, 24 h; Potency, µM (doses to about 57 µM), for inactives: top-dose activity change, negative = inhibition, usual class: inhibitors; 0.72% of 360,000 active; also: % is scaled to controls: 0 for no effect and ±100 for the full control effect; nearly all actives have a fitted effect of over 55% in size
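qHTS (up to 57 uM final) was run with 24 h compound exposure of reporter cells at 37 °C. Each well was multiplexed: SteadyGlo luminescence measured ATXN2-luciferase expression after a fluorogenic Gly-Phe-AFC viability readout (25 uM final).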
ATXN viability – cell viability loss in ATXN counter-screen. S2 cells (HEK-293 line with an ATXN2-luciferase reporter) viability, CellTiter-Fluor protease fluorescence, 24 h. Potency, µM (titrated, usually from 56.7 µM), usual class: cytotoxic. 0.49% of 400,000 active; also: nearly all actives have a fitted effect of over 40% in size
TGFb SMAD3 inh – TGF-b pathway inhibition | HepG2 CAGA-GFP TGF-b/SMAD3 reporter, GFP fluorescence, 18 h; TGF-beta stimulated, 500 pg/mL final | Potency, µM (series often up to 46.1 µM), for the others: at the top dose activity, negative = inhibition, actives largely listed as inhibitors | 1.2% of 410,000 active; also: % is scaled to controls: 0 for no effect and ±100 for the full control effect; nearly all actives have a fitted effect of over 65% in size
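Inhibition was scored as loss of TGF-beta-induced (500 pg/mL final, 18 hours, 37 degrees C) GFP in HEPG2 cells carrying a CAGA-GFP reporter, in DMEM with 1% FBS. Well GFP was summed per cell; Activity was normalised to unstimulated and stimulated DMSO wells, then concentration-response fitting.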
* marks the source's active call; other numbers are inactive results; i = inactive; u = inconclusive; x = not tested or not shown; ! = repeats disagree. Calls follow the shape of the dose curve; as a rule, active = well fitted curve in the direction sought with a large enough effect; inconclusive = small, poorly fitted or top-dose-only effect, or another doubt; inactive = no such curve, though single readings can be large; an effect the other way counts as inactive or inconclusive. Potency is read from the fitted curve at half-maximal effect.

SMILES	HepG2 tox	KB-V1 MDR tox	KB-3-1 cytotox	ATXN2 expr inh	ATXN viability	TGFb SMAD3 inh
CCCOc1ccc(C2C(=O)N(C3CCCCC3)CC(=O)N2CCC2=CCCCC2)cc1OC (stereo not given)	0.3%	i	i	9.2%	i	6.3%
CN(C)c1ccc(NC(=O)CSc2nc3ccccc3c(=O)n2C2CCCCC2)cc1	-3.8%	i	i	4.1%	i	17.3%
CCOc1ccc(CNC(=O)Cn2c(=O)c3cccn3c3cccnc32)cc1	-25.4%	x	x	x	x	-22.0%
CSc1cccc(-n2nnc(-c3nsc(NC(=O)c4cccs4)n3)c2C)c1	-57.0%	i	i	x	x	u
CC(C)N(C(=O)CSc1nnnn1C1CCCC1)C(C)C	5.8%	13µM*	i	7.9%	i	-2.6%
Cc1ccc(/C=N/NC(=O)c2csc3c2CCCC3)cc1	-9.4%	u	2.06µM*	50.7%	i	-23.1%
CC1CCN(c2ccc3c(c2)S(=O)(=O)c2cccc(C(=O)NC[C@@H]4CCCO4)c2C3=O)CC1	3.3%	i	i	8.6%	i	-0.3%
COc1cccc(N2CCN(C(=O)c3[nH]c(C)c(C(C)=O)c3C)CC2)c1	-10.0%	5.62µM*	6.31µM*	-13.9%	i	2.2%
Cc1nn(-c2ccccc2)c(C)c1/C=N/NC(=O)CSc1nnc(SCc2ccc(Cl)cc2)s1	-0.6%	2.31µM*	u	78.4%	i	10.2%
Cc1nc(-c2cccc(NC(=O)Cc3ccccc3)c2)cs1	-84.6%	16.4µM*	i	0.0%	i	-0.8%
CC(C)(C)[C@H]1CCC(=O)N(CCSc2ccc(Br)cc2)CC1	-63.6%	u	i	x	x	u
CCOC(=O)CNC(=O)c1sc2ncnc(N3CCc4ccccc4C3)c2c1C	-11.4%	14.6µM*	i	4.6%	i	-8.3%
COc1c(Cl)cc(Cl)cc1CNCCSc1nnnn1C	-9.1%	i	i	5.0%	i	-3.6%
O=C(CSc1nc2c([nH]c3ccccc32)c(=O)n1-c1ccccc1F)Nc1cccc(C(F)(F)F)c1	-22.0%	u	14.6µM*	u	u	u
COc1ccc(C)cc1N/C(N)=N/c1nc(C)cc(C)n1	-23.2%	u	i	-26.3%	i	u
C(=C\c1cccs1)/c1ccccn1	31.8%	i	u	x	x	7.4%
O=[N+]([O-])c1ccccc1C1Nc2cccc3cccc(c23)N1	-14.1%	i	i	u	u	u
Cc1cc(N2CCN(C)CC2)nc2ccc(NC(=O)c3ccc(C(C)(C)C)cc3)cc12	12.6µM*	u	u	u	15.8µM*	u
Cc1nc(N2CCN(Cc3ccccc3)CC2)nc2c1CCC2	-18.5%	i	i	-11.3%	i	-18.6%
COc1cc(C2CC(=O)Nc3cc(C)c(C)cc32)cc(OC)c1OC (stereo not given)	-13.1%	16.4µM*	9.2µM*	-19.5%	i	3.7%
O=[N+]([O-])c1cc(Cl)ccc1NCCc1ccccn1	-8.4%	i	i	22.5%	i	7.8%
COc1ccc(/C=N/Nc2nonc2N)cc1	-15.3%	20.6µM*	u	50.0%	i	18.4%
Cc1ccc(/C=C2/SC(=O)N(CC(=O)N3CCOCC3)C2=O)s1	-15.8%	20.6µM*	i	7.1%	u	-4.2%
CCn1c(=O)[nH]c(=O)c2c(N)c(C(=O)c3cc(F)ccc3F)sc21	0.2%	i	i	-22.1%	i	11.2µM*
CCOC(=O)C1=C(CN2CCC(C(=O)OCC)CC2)NC(=O)NC1c1ccc(Cl)cc1 (stereo not given)	-2.9%	i	i	-1.3%	i	-5.4%
SMILES	HepG2 tox	KB-V1 MDR tox	KB-3-1 cytotox	ATXN2 expr inh	ATXN viability	TGFb SMAD3 inh
COc1ccccc1NC(=O)N1c2ccccc2Sc2ccccc21	3.6%	i	i	10.6%	i	u
CCc1cnc2c(c1SCC(=O)Nc1ccc(C)cc1C)c(=O)n(C)c(=O)n2C	6.5%	i	i	8.0%	i	13.8%
CCOc1ccc2nc(NCCCNS(=O)(=O)c3ccccc3)c(C#N)cc2c1	-0.8%	u	u	-6.4%	x	-17.8%
Nc1ncnc2c1ncn2COC(CO)CO	-3.6%	i	i	x	x	4.9%
CC(CCc1ccccc1)NC(=O)Cn1c(=O)nc(-c2ccccc2)c2cc(Cl)ccc21 (stereo not given)	-0.7%	x	x	x	x	0.1%
COc1cccc(O)c1CN1CCC2(CC1)c1ccccc1[C@@H](NC(=O)c1ccsc1)[C@@H]2OC	x	x	x	x	i	x
O=C(NC1CCCc2ccccc21)C1CCN(S(=O)(=O)c2ccccc2F)CC1 (stereo not given)	-12.4%	7.31µM*	i	0.5%	i	0.0%
COc1cccc(C2CC(=O)Nc3cc(OC)c(OC)c(OC)c32)c1OC(C)C (stereo not given)	-28.8%	i	i	29.6%	u	-2.5%
O=S(=O)(c1ccc(Oc2ccc(S(=O)(=O)N3CCOCC3)cc2)cc1)N1CCOCC1	-32.6%	14.6µM*	u	-13.4%	i	-14.4%
Cc1cc(C(=O)COC(=O)c2ccc[nH]c2=O)c(C)n1-c1ccccc1	4.1%	18.4µM*	i	-32.5%	i	16.4%
COc1ccc(C)cc1NS(=O)(=O)c1ccc(Br)s1	-2.5%	i	i	-5.7%	i	-5.6%
N#CCCN(C(=O)COC(=O)c1cccc(S(=O)(=O)N2CCCCCC2)c1)c1ccc(F)cc1	-1.2%	13µM*	i	7.0%	i	-3.3%
CC(C)(C)n1ncc2c(=O)n(Cc3cccc(C(F)(F)F)c3)cnc21	-20.0%	x	x	x	x	u
OC1CCN(Cc2ccc3c(c2)CN(Cc2ccc(Oc4ncccn4)cc2)CCO3)CC1	x	x	x	x	i	x
COc1cc2c(c(OC)c1OC)-c1ccc(OC)c(=O)cc1[C@@H](N(C)CC#CCO)CC2	-5.2%	u	0.0517µM*	-11.4%	u	-25.9%
Cn1cc(C(=O)N/N=C/c2c(O)ccc3ccccc23)ccc1=O	2.6%	i	u	x	i	0.3%
Cc1ccc(C)c(-n2c(-c3ccc(Br)cc3)csc2=NC(=O)c2ccccc2F)c1	-0.2%	u	11.6µM*	-9.6%	i	0.0%
CCOC(=O)c1ccc(NC(=O)CSc2nccn2-c2cc(C)cc(C)c2)cc1	-25.0%	i	u	-0.9%	i	-28.0%
CC(C)(C)c1cc[n+](C2=C([O-])c3ccccc3C(=O)/C2=N\S(=O)(=O)c2cccs2)cc1	4.47µM*	i	16.4µM*	10.6µM*	u	2.82µM*
COc1ccc(-c2cc(-c3cc(F)ccc3O)[nH]n2)cc1OC	-51.9%	i	i	98.7%	i	-26.9%
Cc1ccc(SC[C@H](C)CN2CC[C@H](C)CCC2=O)cc1	-27.2%	18.4µM*!	u	-15.8%	u	-29.9%
Cc1cccc(N(CC(=O)Nc2ccccc2-c2ccccc2)S(=O)(=O)c2ccccc2)c1C	-13.8%	20.6µM*	u	-1.6%	i	-21.7%
